# Results filed as inconclusive are left out. Activity calls are given as the source filed them. How the source made its calls: active means hit-call score of the fitted dose curve at least 0.9, where 1 is the maximum; inconclusive means response in the unintended direction; inactive means score below 0.9.
# Assays:
# [1] = target: human c-Jun N-terminal Kinases (JNK2), MAPK9 (gene 5601) (UniProt P45984); test: NVS_ENZ_hJNK2: NovaScreen (NVS) Enzymatic Assay for human c-Jun N-terminal Kinases (JNK2) (AID 2283171)
# Sequence of human c-Jun N-terminal Kinases (JNK2), MAPK9 (gene 5601) (P45984 whole entry, looked up): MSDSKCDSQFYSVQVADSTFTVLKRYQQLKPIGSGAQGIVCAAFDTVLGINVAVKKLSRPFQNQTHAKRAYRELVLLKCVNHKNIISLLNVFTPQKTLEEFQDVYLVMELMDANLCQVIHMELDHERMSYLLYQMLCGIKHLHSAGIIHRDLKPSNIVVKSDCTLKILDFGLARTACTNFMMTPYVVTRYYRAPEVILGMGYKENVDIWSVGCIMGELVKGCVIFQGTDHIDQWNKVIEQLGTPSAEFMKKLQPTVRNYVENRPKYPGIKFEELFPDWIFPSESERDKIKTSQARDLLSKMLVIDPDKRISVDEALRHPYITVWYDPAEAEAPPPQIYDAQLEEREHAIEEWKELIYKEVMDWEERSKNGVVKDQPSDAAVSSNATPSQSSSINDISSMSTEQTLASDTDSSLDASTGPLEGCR
# How it was run: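 Cell-free recombinant human JNK2 activity assay; fluorescent substrate and product separated by electrophoretic mobility shift, read 1 h after dosing. Primary duplicate screen at 25 uM; actives run in concentration-response up to 50 uM, relative to DMSO.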
# [2] = target: human LYN Proto-Oncogene, Src family Tyrosine Kinase (LynA), LYN (gene 4067) (UniProt P07948); test: NVS_ENZ_hLynA: NovaScreen (NVS) Enzymatic Assay for human LYN Proto-Oncogene, Src family Tyrosine Kinase (LynA) (AID 2283173)
# Sequence of human LYN Proto-Oncogene, Src family Tyrosine Kinase (LynA), LYN (gene 4067) (P07948 whole entry, looked up): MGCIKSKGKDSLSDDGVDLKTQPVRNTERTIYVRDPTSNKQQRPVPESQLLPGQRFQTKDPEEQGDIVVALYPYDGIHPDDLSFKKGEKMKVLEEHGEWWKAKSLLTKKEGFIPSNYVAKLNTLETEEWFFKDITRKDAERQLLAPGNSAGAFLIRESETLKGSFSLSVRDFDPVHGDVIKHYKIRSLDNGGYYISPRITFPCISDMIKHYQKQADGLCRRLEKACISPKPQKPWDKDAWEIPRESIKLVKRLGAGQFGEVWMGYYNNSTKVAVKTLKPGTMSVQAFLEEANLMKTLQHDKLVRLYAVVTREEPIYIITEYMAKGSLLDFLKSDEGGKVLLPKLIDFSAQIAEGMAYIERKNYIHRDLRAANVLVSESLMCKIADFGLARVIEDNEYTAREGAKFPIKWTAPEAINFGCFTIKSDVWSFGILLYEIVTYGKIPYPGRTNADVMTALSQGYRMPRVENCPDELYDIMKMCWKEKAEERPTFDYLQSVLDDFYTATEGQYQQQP
# How it was run: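 Recombinant kinase with fluorescent substrate; product separated from substrate by electrophoretic mobility shift and read 1 h after dosing. Duplicate screen at 25 uM, then concentration-response up to 50 uM; activity scored as signal loss against DMSO.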
# [3] = target: Mitogen-activated protein kinase 3 (Homo sapiens) (UniProt P27361); test: NVS_ENZ_hMAPK3: NovaScreen (NVS) Enzymatic Assay for human Mitogen-Activated Protein Kinase 3 (MAPK 3) (AID 2283177)
# Sequence of Mitogen-activated protein kinase 3 (Homo sapiens) (P27361 whole entry, looked up): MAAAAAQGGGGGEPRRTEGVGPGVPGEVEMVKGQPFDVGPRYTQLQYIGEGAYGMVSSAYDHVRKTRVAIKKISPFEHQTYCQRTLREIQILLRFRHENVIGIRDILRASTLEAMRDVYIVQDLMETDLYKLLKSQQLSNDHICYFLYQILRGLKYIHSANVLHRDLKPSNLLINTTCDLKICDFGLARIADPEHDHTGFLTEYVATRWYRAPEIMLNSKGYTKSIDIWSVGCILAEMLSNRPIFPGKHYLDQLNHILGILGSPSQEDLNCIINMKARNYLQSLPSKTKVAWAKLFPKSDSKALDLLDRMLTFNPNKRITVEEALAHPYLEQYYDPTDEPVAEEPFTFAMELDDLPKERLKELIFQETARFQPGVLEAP
# How it was run: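 Cell-free enzymatic assay with recombinant protein and specific substrate; fluorescence and electrophoretic mobility shift read-out 1 h after dosing. Primary screen duplicate at 25 uM; actives then run in concentration-response up to 50 uM, loss of signal versus DMSO.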
compound,measurement,setting,value
Cc1ccc(C(C)C)c(O)c1,outcome,[1],inactive
NCCO,outcome,[1],inactive
CC(=O)Oc1ccccc1C(=O)O,outcome,[2],inactive
O=C(O)CCCCC(=O)O,outcome,[3],inactive
Cc1ccc(Cl)cc1,outcome,[3],inactive

# Source: PubChem BioAssay (EPA / NIEHS)
